Test in all cases: NCI-60 one-dose screen, 48 h (100 = growth as untreated, 0 = no growth, -100 = all killed)
The test system of one assay is DU-145 prostate. The note with it: 10 µM unless noted.
A further assay has as its system K-562 leukemia. Particulars: 10 µM unless noted.
Another assay concerns MALME-3M melanoma. Particulars: 10 µM unless noted.
A further assay has as its system MDA-MB-231 breast. Particulars: 10 µM unless noted.
Another assay concerns RXF 393 renal. Particulars: 10 µM unless noted.
Another assay concerns SF-268 CNS. Particulars: 10 µM unless noted.
The subject of the next assay is SF-295 CNS. The note with it: 10 µM unless noted.
The next assay relates to SF-539 CNS. The note with it: 10 µM unless noted.
The next assay relates to UACC-257 melanoma. The note with it: 10 µM unless noted.
For the next assay, the system named is M14 melanoma. The note with it: 10 µM unless noted.
The subject of the next assay is HCT-15 colon. The note with it: 10 µM unless noted.
In the next assay the test system is HT29 colon. Particulars: 10 µM unless noted.
Another assay concerns SNB-19 CNS. Particulars: 10 µM unless noted.
Another assay deals with U251 CNS. Particulars: 10 µM unless noted.
The next assay deals with PC-3 prostate. The note with it: 10 µM unless noted.
The test system of another assay is SK-MEL-5 melanoma. Particulars: 10 µM unless noted.
For another assay, the system named is UACC-62 melanoma. The note with it: 10 µM unless noted.
Another assay has as its system LOX IMVI melanoma. Particulars: 10 µM.
A further assay relates to SK-MEL-28 melanoma. Particulars: 10 µM unless noted.

About 83,000 compounds went through this panel and 20% of them were active in at least one assay; those are over-represented in the sample as a whole.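 Percent growth is the endpoint: 0 to 100 indicates growth inhibition (40 means 60% inhibition), 0 means no net growth, and negative values indicate cell death.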 Unmarked numbers belong to inactive results. The source made the active and inactive calls. How the source made its calls: active means growth percent below 10; inactive means the rest.

Consider `O=C(C1=CNC(=S)NC1c1ccc(O)cc1)c1cc2ccccc2oc1=O` (configuration not stated), for which the growth in the assay on DU-145 prostate was 110%; in the assay with K-562 leukemia, 90.9%; with MALME-3M melanoma, 108%; with MDA-MB-231 breast, 105%; in the assay with RXF 393 renal it was 109%; in the assay with SF-268 CNS, 97.5%. In addition, the growth in the assay with SF-295 CNS is 98.8%; in the assay on SF-539 CNS, 91.9%; in the assay with UACC-257 melanoma it was 107%; in the assay on M14 melanoma, 96.4%; with HCT-15 colon, 104%; in the assay with HT29 colon, 106%. Moreover, the growth is 97.7% in the assay with SNB-19 CNS; 102% with U251 CNS; 86.7% in the assay on PC-3 prostate; 101% with SK-MEL-5 melanoma; 95.8% with UACC-62 melanoma; 91.5% in the assay on LOX IMVI melanoma. In addition, the growth with SK-MEL-28 melanoma is 118%.

For `Clc1cccc(N/N=C/c2c[nH]c3ccc(Br)cc23)n1`, the growth with DU-145 prostate is 64.1%; in the assay on K-562 leukemia, -26% (active); in the assay with MALME-3M melanoma, 39%; in the assay with MDA-MB-231 breast, -67.7% (active); in the assay on RXF 393 renal, 31.6%; with SF-268 CNS, 40.8%. The growth was -9.75% (active) with SF-295 CNS; -1.26% (active) in the assay on SF-539 CNS; 57.6% in the assay on UACC-257 melanoma; 15.2% in the assay with M14 melanoma; 22.3% with HCT-15 colon; 23.6% in the assay with HT29 colon. In addition, the growth in the assay with SNB-19 CNS was 20.5%; in the assay on U251 CNS it was 17.1%; with PC-3 prostate it was 7.77% (active); in the assay on SK-MEL-5 melanoma it was 40.3%; in the assay with UACC-62 melanoma it was 1.6% (active); in the assay with LOX IMVI melanoma it was -60.9% (active). Moreover, in the assay on SK-MEL-28 melanoma, the growth is 49.1%.

Regarding `C=C1CCC2C3(C)COC(c4ccccc4)OC3CCC2(C)C1CC(Sc1ccccc1)C1=CCOC1=O` (configuration not stated), the growth is 70.6% in the assay with DU-145 prostate; 7.88% (active) in the assay on K-562 leukemia; 92.8% with MALME-3M melanoma; 62.5% with MDA-MB-231 breast; 72.7% with RXF 393 renal; 83.3% in the assay on SF-268 CNS. The growth was 62.7% with SF-295 CNS; 17.7% with SF-539 CNS; 63.8% in the assay on UACC-257 melanoma; 53.7% with M14 melanoma; 5.46% (active) in the assay with HCT-15 colon; 13.8% in the assay on HT29 colon. For the same compound, the growth in the assay with SNB-19 CNS is 85.5%; in the assay with U251 CNS, 17.5%; with PC-3 prostate, 29.3%; in the assay on SK-MEL-5 melanoma it was 55.2%; in the assay with UACC-62 melanoma, 39.5%; in the assay on LOX IMVI melanoma, -98% (active). In the assay on SK-MEL-28 melanoma, the growth is 82.5%.

For the compound `CCOC(=O)/C=C/c1cccc2c1C(=O)NC(C)(c1cc3cc(Cl)ccc3oc1=O)N2` (configuration not stated), the growth is 37.7% in the assay on DU-145 prostate; 19% in the assay with K-562 leukemia; 32.7% in the assay on MALME-3M melanoma; 32.1% with MDA-MB-231 breast; -1.81% (active) in the assay with RXF 393 renal; 45.5% with SF-268 CNS. Further, the growth with SF-295 CNS was 19.3%; in the assay with SF-539 CNS, 38.5%; with UACC-257 melanoma, 44.3%; in the assay on M14 melanoma, 22.3%; in the assay on HCT-15 colon it was 20.9%; in the assay on HT29 colon it was 32.5%. Moreover, the growth was 33.8% in the assay with SNB-19 CNS; 33.9% in the assay with U251 CNS; 17.4% in the assay with PC-3 prostate; 10.2% in the assay on SK-MEL-5 melanoma; 13.4% with UACC-62 melanoma; 22.2% in the assay with LOX IMVI melanoma. For the same compound, in the assay with SK-MEL-28 melanoma, the growth was 53.9%.

`O=C1/C(=C/C2=Cc3ccccc3OC2)SC(=S)N1c1ccccc1F`: the growth with DU-145 prostate was 108%; in the assay on K-562 leukemia, 92.4%; with MALME-3M melanoma, 96.2%; in the assay with MDA-MB-231 breast it was 97.2%; with RXF 393 renal it was 109%; with SF-268 CNS, 122%. The growth is 96.9% in the assay with SF-295 CNS; 97.6% in the assay with SF-539 CNS; 107% in the assay with UACC-257 melanoma; 93.3% with M14 melanoma; 107% in the assay with HCT-15 colon; 110% with HT29 colon. In addition, the growth is 98.2% in the assay with SNB-19 CNS; 102% with U251 CNS; 95.7% with PC-3 prostate; 105% in the assay on SK-MEL-5 melanoma; 88.4% with UACC-62 melanoma; 101% in the assay on LOX IMVI melanoma. Besides, in the assay on SK-MEL-28 melanoma, the growth is 105%.

For the compound `CN(C)CCCNC(=O)c1cc(NC(=O)c2cc(NC(=O)c3ccc(C#Cc4ccccc4)cc3)cn2C)cn1C`, the growth in the assay with DU-145 prostate was 18.2%; with K-562 leukemia it was -54.9% (active); with MALME-3M melanoma, -95.8% (active); in the assay with MDA-MB-231 breast, -68.8% (active); in the assay on RXF 393 renal, -37.7% (active); with SF-268 CNS it was 18.1%. The growth is -91.8% (active) in the assay with SF-295 CNS; -84.1% (active) with SF-539 CNS; 43.8% with UACC-257 melanoma; -79.8% (active) in the assay on M14 melanoma; -20.6% (active) with HCT-15 colon; -68.4% (active) in the assay on HT29 colon. Further, the growth in the assay on SNB-19 CNS is 24.7%; with U251 CNS, -91.6% (active); in the assay with PC-3 prostate, -30.8% (active); in the assay on SK-MEL-5 melanoma, -93.7% (active); in the assay on UACC-62 melanoma, -33.1% (active); in the assay on LOX IMVI melanoma, -100% (active). The growth in the assay on SK-MEL-28 melanoma was 47.1%.

Take `O=C1CC(Sc2n[nH]c(-c3ccncc3)n2)C(=O)N1c1ccc(Br)cc1` (configuration not stated): the growth is 117% with DU-145 prostate; 88.5% with K-562 leukemia; 104% with MALME-3M melanoma; 99% in the assay on MDA-MB-231 breast; 137% with RXF 393 renal; 117% with SF-268 CNS. Also, the growth with SF-295 CNS was 107%; with SF-539 CNS, 102%; with UACC-257 melanoma, 105%; in the assay with M14 melanoma it was 115%; in the assay on HCT-15 colon, 102%; in the assay with HT29 colon, 112%. Also, the growth in the assay with SNB-19 CNS was 96.1%; with U251 CNS, 107%; in the assay with PC-3 prostate, 118%; in the assay on SK-MEL-5 melanoma, 115%; with UACC-62 melanoma, 96.9%; in the assay on LOX IMVI melanoma, 100%. In addition, the growth in the assay with SK-MEL-28 melanoma is 108%.

Take `COc1ccc(-c2ccnc(SCc3cc4cc(OC)ccc4[nH]c3=O)n2)cc1`: the growth in the assay on DU-145 prostate is 43.7%; in the assay on K-562 leukemia, 4.74% (active); in the assay on MALME-3M melanoma it was 36.7%; with MDA-MB-231 breast it was 22.7%; in the assay on RXF 393 renal, 7.02% (active); in the assay on SF-268 CNS it was 36.6%. Further, the growth is 17.5% with SF-295 CNS; 20.5% with SF-539 CNS; 38% with UACC-257 melanoma; 19.8% in the assay on M14 melanoma; 10.5% in the assay on HCT-15 colon; 19.9% with HT29 colon. The growth was 36.3% in the assay with SNB-19 CNS; 22.7% in the assay on U251 CNS; 23.8% with PC-3 prostate; -3.59% (active) in the assay on SK-MEL-5 melanoma; 16.4% in the assay on UACC-62 melanoma; 18.7% with LOX IMVI melanoma. The growth in the assay on SK-MEL-28 melanoma is 36.5%.
